# How the values were obtained:
# Assay in all cases: yeast three-hybrid, YBZ-1, SC-Leu-His + 0.5 mM 3-AT, 4 days
# Details in all cases: tags: N-Gal4 AD-HA kept; label: inside an RPR1-promoter hybrid RNA with tandem MS2 sites; ssRNA
# [1] = target: PUM1 PUF domain R3-RCD (Homo sapiens, UniProt Q14671 828-1176, C935R;R936C;Q939D)
# Procedure, shortened: (§1)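 Repeat regions from input (SC-Leu) and selection (SC-Leu-His + 0.5 mM 3-AT) plates were PCR-amplified and Illumina-sequenced after four days of growth. The cells were strain YBZ-1 with a LexA–MS2 coat fusion and a HIS3 reporter, co-expressing Pumilio-1 PUF domain libraries and matching RNA elements from a centromeric plasmid. The interaction score is the log change in variant frequency from input to selection, taken in log2 with a pseudocount of 1 for absent variants.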
# [2] = target: PUM1 PUF domain R3-SCP (Homo sapiens, UniProt Q14671 828-1176, C935S;R936C;Q939P)
# Procedure, shortened: as §1
# [3] = target: PUM1 PUF domain R3-RVN (Homo sapiens, UniProt Q14671 828-1176, C935R;R936V;Q939N)
# Procedure, shortened: as §1
# [4] = target: PUM1 PUF domain R3-FRR (Homo sapiens, UniProt Q14671 828-1176, C935F;Q939R)
# Procedure, shortened: as §1
# [5] = target: PUM1 PUF domain R3-GIR (Homo sapiens, UniProt Q14671 828-1176, C935G;R936I;Q939R)
# Procedure, shortened: as §1
# [6] = target: PUM1 PUF domain R3-VRS (Homo sapiens, UniProt Q14671 828-1176, C935V;Q939S)
# Procedure, shortened: as §1
# [7] = target: PUM1 PUF domain R3-AAE (Homo sapiens, UniProt Q14671 828-1176, C935A;R936A;Q939E)
# Procedure, shortened: as §1
# [8] = target: PUM1 PUF domain R4-FNI (Homo sapiens, UniProt Q14671 828-1176, N971F;H972N;Q975I)
# Procedure, shortened: as §1
# [9] = target: PUM1 PUF domain R4-MFN (Homo sapiens, UniProt Q14671 828-1176, N971M;H972F;Q975N)
# Procedure, shortened: as §1
# [10] = target: T1, PUM1 PUF domain R6-IWK (Homo sapiens, UniProt Q14671 828-1176, N1043I;Y1044W;Q1047K)
# T1 sequence: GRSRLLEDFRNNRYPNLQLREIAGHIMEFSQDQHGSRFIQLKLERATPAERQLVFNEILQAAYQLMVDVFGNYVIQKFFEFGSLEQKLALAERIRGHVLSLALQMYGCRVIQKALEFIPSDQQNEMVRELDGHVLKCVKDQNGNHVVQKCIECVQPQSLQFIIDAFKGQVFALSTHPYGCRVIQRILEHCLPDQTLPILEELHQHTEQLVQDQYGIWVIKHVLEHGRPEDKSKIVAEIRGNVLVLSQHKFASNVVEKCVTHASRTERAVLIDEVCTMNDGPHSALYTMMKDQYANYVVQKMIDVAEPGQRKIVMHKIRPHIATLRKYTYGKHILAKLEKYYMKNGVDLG
# Procedure, shortened: as §1
# [11] = target: PUM1 PUF domain R4-EHG (Homo sapiens, UniProt Q14671 828-1176, N971E;Q975G)
# Procedure, shortened: as §1
# [12] = target: PUM1 PUF domain R7-TVV (Homo sapiens, UniProt Q14671 828-1176, S1079T;N1080V;E1083V)
# Procedure, shortened: as §1
# [13] = target: PUM1 PUF domain R7-RRH (Homo sapiens, UniProt Q14671 828-1176, S1079R;N1080R;E1083H)
# Procedure, shortened: as §1
# [14] = target: PUM1 PUF domain R1-GYK (Homo sapiens, UniProt Q14671 828-1176, S863G;R864Y;Q867K)
# Procedure, shortened: as §1
# [15] = target: PUM1 PUF domain R1-RLV (Homo sapiens, UniProt Q14671 828-1176, S863R;R864L;Q867V)
# Procedure, shortened: as §1
# [16] = target: PUM1 PUF domain R5-NVA (Homo sapiens, UniProt Q14671 828-1176, C1007N;R1008V;Q1011A)
# Procedure, shortened: as §1
# [17] = target: PUM1 PUF domain R5-LKL (Homo sapiens, UniProt Q14671 828-1176, C1007L;R1008K;Q1011L)
# Procedure, shortened: as §1
# [18] = target: PUM1 PUF domain R8-PWI (Homo sapiens, UniProt Q14671 828-1176, N1122P;Y1123W;Q1126I)
# Procedure, shortened: as §1
sequence,measurement,setting,value
GGCUAGAACUAGUGGAUCCCCCGGCGCCCGGCGGCUCGAGCCCGGGUAAGUGUAAUUAGUCUGCAUGCCGCCGGGCGCCAUGCCUGCAGGUCGACUCUAGAAAACAUG,binding signal,[1],3.1 log2 enrichment (interaction score)
same,binding signal,[2],3.31 log2 enrichment (interaction score)
same,binding signal,[3],4.09 log2 enrichment (interaction score)
same,binding signal,[4],2.42 log2 enrichment (interaction score)
same,binding signal,[5],1.55 log2 enrichment (interaction score)
GGCUAGAACUAGUGGAUCCCCCGGCGCCCGGCGGCUCGAGCCCGGGUAAGUGUAAGUAGUCUGCAUGCCGCCGGGCGCCAUGCCUGCAGGUCGACUCUAGAAAACAUG,binding signal,[1],2.53 log2 enrichment (interaction score)
same,binding signal,[6],0.45 log2 enrichment (interaction score)
same,binding signal,[2],3.88 log2 enrichment (interaction score)
same,binding signal,[4],5.43 log2 enrichment (interaction score)
same,binding signal,[5],3.07 log2 enrichment (interaction score)
same,binding signal,[7],3.07 log2 enrichment (interaction score)
GGCUAGAACUAGUGGAUCCCCCGGCGCCCGGCGGCUCGAGCCCGGGUAAGUGUAUAUAGUCUGCAUGCCGCCGGGCGCCAUGCCUGCAGGUCGACUCUAGAAAACAUG,binding signal,[8],2.63 log2 enrichment (interaction score)
GGCUAGAACUAGUGGAUCCCCCGGCGCCCGGCGGCUCGAGCCCGGGUAAGUGUAAAUAGUCUGCAUGCCGCCGGGCGCCAUGCCUGCAGGUCGACUCUAGAAAACAUG,binding signal,[9],2.97 log2 enrichment (interaction score)
same,binding signal,[6],3.88 log2 enrichment (interaction score)
same,binding signal,[10],2.18 log2 enrichment (interaction score)
same,binding signal,[11],2.3 log2 enrichment (interaction score)
GGCUAGAACUAGUGGAUCCCCCGGCGCCCGGCGGCUCGAGCCCGGGUAAGUUUAAAUAGUCUGCAUGCCGCCGGGCGCCAUGCCUGCAGGUCGACUCUAGAAAACAUG,binding signal,[12],3.71 log2 enrichment (interaction score)
same,binding signal,[13],5.13 log2 enrichment (interaction score)
GGCUAGAACUAGUGGAUCCCCCGGCGCCCGGCGGCUCGAGCCCGGGUAAGUGUAAAUCGUCUGCAUGCCGCCGGGCGCCAUGCCUGCAGGUCGACUCUAGAAAACAUG,binding signal,[14],5.06 log2 enrichment (interaction score)
same,binding signal,[15],2.36 log2 enrichment (interaction score)
GGCUAGAACUAGUGGAUCCCCCGGCGCCCGGCGGCUCGAGCCCGGGUAAGUGUAAAUGGUCUGCAUGCCGCCGGGCGCCAUGCCUGCAGGUCGACUCUAGAAAACAUG,binding signal,[14],0.96 log2 enrichment (interaction score)
GGCUAGAACUAGUGGAUCCCCCGGCGCCCGGCGGCUCGAGCCCGGGUAAGUGAAAAUAGUCUGCAUGCCGCCGGGCGCCAUGCCUGCAGGUCGACUCUAGAAAACAUG,binding signal,[10],5.15 log2 enrichment (interaction score)
GGCUAGAACUAGUGGAUCCCCCGGCGCCCGGCGGCUCGAGCCCGGGUAAGUGUAAAUUGUCUGCAUGCCGCCGGGCGCCAUGCCUGCAGGUCGACUCUAGAAAACAUG,binding signal,[15],2.9 log2 enrichment (interaction score)
GGCUAGAACUAGUGGAUCCCCCGGCGCCCGGCGGCUCGAGCCCGGGUAAGUGUUAAUAGUCUGCAUGCCGCCGGGCGCCAUGCCUGCAGGUCGACUCUAGAAAACAUG,binding signal,[16],3.11 log2 enrichment (interaction score)
GGCUAGAACUAGUGGAUCCCCCGGCGCCCGGCGGCUCGAGCCCGGGUAAGUGUCAAUAGUCUGCAUGCCGCCGGGCGCCAUGCCUGCAGGUCGACUCUAGAAAACAUG,binding signal,[17],4 log2 enrichment (interaction score)
GGCUAGAACUAGUGGAUCCCCCGGCGCCCGGCGGCUCGAGCCCGGGUAAGUCUAAAUAGUCUGCAUGCCGCCGGGCGCCAUGCCUGCAGGUCGACUCUAGAAAACAUG,binding signal,[13],4.29 log2 enrichment (interaction score)
GGCUAGAACUAGUGGAUCCCCCGGCGCCCGGCGGCUCGAGCCCGGGUAAGUGUACAUAGUCUGCAUGCCGCCGGGCGCCAUGCCUGCAGGUCGACUCUAGAAAACAUG,binding signal,[11],2.82 log2 enrichment (interaction score)
GGCUAGAACUAGUGGAUCCCCCGGCGCCCGGCGGCUCGAGCCCGGGUAAGCGUAAAUAGUCUGCAUGCCGCCGGGCGCCAUGCCUGCAGGUCGACUCUAGAAAACAUG,binding signal,[18],4.09 log2 enrichment (interaction score)

# — article PMC8384837, “Expanding the binding specificity for RNA recognition by a PUF domain”
